Measurements: PubChem BioAssay (Tox21)
Inconclusive results are not listed. Active and inactive are the calls of the source. Calls follow the shape of the dose curve; as a rule, active = well fitted curve in the direction sought with a large enough effect in the repeat runs; inconclusive = weak or mixed curves; inactive = no such curve, though single readings can be large; an effect the other way counts as inactive or inconclusive.

Legend:
[1] = Human pregnane X receptor (PXR) small molecule agonists, qHTS cell viability counter screen (AID 1346977); also: nearly all actives have a fitted effect of over 50% in size
Outline: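 Fluorescence read-out (CellTiter-Fluor) of viability in PXR-Luc HepG2 cells, multiplexed with the luciferase agonist read. Compounds in DMSO added after 5hr plating; 24hr total exposure at 37C, 5% CO2.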

[2] = Caspase-3/7 induction in HepG2 cells by small molecules, qHTS assay (AID 1346978); also: nearly all actives have a fitted effect of over 15% in size
Outline: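 Wild-type HepG2 cells (2,000/well) were settled 5 h at 37 C, 5% CO2, then exposed to compounds in DMSO for 17 h. Caspase-3/7 activity was read by luminescence 30 min after adding Caspase-Glo 3/7 reagent at room temperature.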

[3] = Caspase-3/7 induction in CHO-K1 cells by small molecules, qHTS assay (AID 1346980); also: nearly all actives have a fitted effect of over 15% in size
Outline: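 Wild-type cells were seeded at 1,500 per well and settled 5 hr at 37 C, 5% CO2, then exposed to DMSO-dissolved compounds for 17 hr. Caspase-Glo 3/7 reagent was added, and luminescence was read after 30min at room temperature.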

[4] = Caspase-3/7 induction in HepG2 cells by small molecules, qHTS cell viability counter screen (AID 1346981); also: nearly all actives have a fitted effect of over 30% in size; also: potency is read from the fitted curve at half-maximal effect; as to activity change, negative = cytotoxicity: series mostly up to about 92 µM
Outline: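 Cell viability is measured as a cytotoxicity counter screen alongside the Caspase-Glo 3/7 readout in identical wells. Wild-type HepG2 cells are treated with test compounds for 16 hr at 37 C before CellTiter-Fluor addition and a 1-hr incubation.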

[5] = target: Voltage-gated inwardly rectifying potassium channel KCNH2 (Homo sapiens) (UniProt Q12809); assay: Human Ether-a-go-go-Related Gene (hERG) channel small molecule antagonists: fluorescence cell-based qHTS assay (AID 1671200); also: nearly all actives have a fitted effect of over 50% in size; also: potency is read from the fitted curve at half-maximal effect;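 as to activity change, negative = inhibition: hERG-expressing U2OS cells given a thallium stimulus after FluxOR II dye loading; series mostly up to about 77 µM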
Outline: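 Read-out: thallium influx as a surrogate for potassium, tracked as fluorescence (480 nm ex/540 nm em) every second for 2 min after Stimulus Buffer addition in dye-loaded hERG-U2OS cells.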

[6] = target: Nuclear receptor subfamily 1 group I member 2 (Homo sapiens) (UniProt O75469); assay: Human pregnane X receptor (PXR) small molecule agonists, qHTS assay (AID 1346982); also: nearly all actives have a fitted effect of over 35% in size; also: potency is read from the fitted curve at half-maximal effect
Outline: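 Cells: HepG2 stably carrying PXR-Luc. Medium held 5% charcoal-stripped FBS. Compounds in DMSO added after 5 hr plating, incubated 24 hr, then luminescence quantified with ONE-Glo.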

[7] = target: Cytochrome P450 2D6 (Homo sapiens) (UniProt P10635); assay: Cytochrome P450 Family 2 Subfamily D Member 6 (CYP2D6) small molecule antagonists: luciferase reporter qHTS assay (AID 1671196); also: nearly all actives have a fitted effect of over 50% in size; also: potency is read from the fitted curve at half-maximal effect; as to activity change, negative = inhibition: series mostly up to about 120 µM
Outline: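 Enzyme and proluciferin substrate were first combined with test chemical for 10 min at room temperature. Adding NADPH regeneration solution started a 1 h reaction, stopped with luciferin detection reagent and read by luminescence 20 min later.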

[8] = target: Cytochrome P450 2C19 (Homo sapiens) (UniProt P33261); assay: Cytochrome P450 Family 2 Subfamily C Member 19 (CYP2C19) small molecule antagonists: luciferase reporter qHTS assay (AID 1671197); also: nearly all actives have a fitted effect of over 65% in size; also: potency is read from the fitted curve at half-maximal effect; as to activity change, negative = inhibition: series mostly up to about 120 µM
Outline: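 P450-Glo CYP2C19 screening system; proluciferin substrate; DMSO compound stocks; 10 min RT preincubation; NADPH regeneration, 1 h at 37C; luciferin detection reagent, 20 min RT; luminescence as RLU.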

[9] = target: Cytochrome P450 2C9 (Homo sapiens) (UniProt P11712); assay: Cytochrome P450 Family 2 Subfamily C Member 9 (CYP2C9) small molecule antagonists: luciferase reporter qHTS assay (AID 1671198); also: nearly all actives have a fitted effect of over 50% in size; also: potency is read from the fitted curve at half-maximal effect; as to activity change, negative = inhibition: series mostly up to about 120 µM
Outline: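 CYP2C9 activity was measured with a P450-Glo proluciferin substrate. Enzyme–substrate mix was held with compound for 10 min at room temperature, then NADPH regeneration solution was added for 1 h at 37C. Luciferin product was read as luminescence.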

[10] = target: Cytochrome P450 1A2 (Homo sapiens) (UniProt P05177); assay: Cytochrome P450 Family 1 Subfamily A Member 2 (CYP1A2) small molecule antagonists: luciferase reporter qHTS assay (AID 1671199); also: nearly all actives have a fitted effect of over 50% in size; also: potency is read from the fitted curve at half-maximal effect; as to activity change, negative = inhibition: series mostly up to about 120 µM
Outline: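 Compounds were incubated with CYP1A2 and a luminogenic proluciferin substrate for 10 min at room temperature before the reaction was started with NADPH regeneration solution. After 1 h, detection reagent was added and light output, proportional to CYP activity, was recorded.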

[11] = target: Cytochrome P450 3A4 (Homo sapiens) (UniProt P08684); assay: Cytochrome P450 Family 3 Subfamily A Member 4 (CYP3A4) small molecule antagonists: luciferase reporter qHTS assay (AID 1671201); also: nearly all actives have a fitted effect of over 50% in size; also: potency is read from the fitted curve at half-maximal effect; as to activity change, negative = inhibition: series mostly up to about 120 µM
Outline: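 Luminescent readout (RLU) proportional to CYP3A4 activity, from luciferin generated off a proluciferin substrate. Enzyme–substrate mix plus compound 10 min at room temp, NADPH regeneration 1 h, detection reagent 20 min.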

[12] = Caspase-3/7 induction in CHO-K1 cells by small molecules, qHTS cell viability counter screen (AID 1346979); also: nearly all actives have a fitted effect of over 35% in size
Outline: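 CHO-K1 wt, 1,500 cells/well; 5hr pre-incubation 37C/5% CO2; compound pin transfer (DMSO); 16hr exposure; CellTiter-Fluor added, 1hr, fluorescence read.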

[13] = target: Nuclear receptor subfamily 1 group I member 2 (Rattus norvegicus) (UniProt Q9R1A7); assay: Rat pregnane X receptor (rPXR) activation by small molecules, qHTS assay (AID 1346983); settings: rPXR luciferase reporter cells, One-Glo luminescence, 24 h; max activation: active compounds read high; also: nearly all actives have a fitted effect of over 20% in size
Outline: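 Cell-based rPXR luciferase reporter assay, 2,000 cells per well, rested 5hr at 37 C before compound addition in DMSO, then 24 hr at 37 C. One-Glo reagent was added and luminescence read after 30 min at room temperature.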

[14] = target: Nuclear receptor subfamily 1 group I member 2 (Homo sapiens) (UniProt O75469); assay: CYP3A4 induction through human pregnane X receptor (PXR) by small molecules, qHTS assay (AID 1346984); also: nearly all actives have a fitted effect of over 40% in size
Outline: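 Quantitative HTS in DPX-2 cells, i.e. HepG2 transfected with PXR response element and CYP3A4-promoter luciferase. Compounds in DMSO incubated 24hr at 37C; then P450-Glo CYP3A4 substrate, 3uM final, 3hr; One-Glo luminescence.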

[15] = target: Nuclear receptor subfamily 1 group I member 2 (Homo sapiens) (UniProt O75469); assay: Human pregnane X receptor (PXR) activation by small molecules, qHTS assay (AID 1346985); also: nearly all actives have a fitted effect of over 40% in size
Outline: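 DPX-2 cells (HepG2 co-transfected with a PXR response element and a CYP3A4-promoter luciferase construct) were seeded at 2,000 per well, rested 5 hr at 37C, then exposed to DMSO-dissolved compounds for 24 hr. Activation was read as luciferase luminescence.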
% is scaled to controls: 0 for no effect and ±100 for the full control effect.

Sequence of Nuclear receptor subfamily 1 group I member 2 (Homo sapiens) (O75469 whole entry, looked up): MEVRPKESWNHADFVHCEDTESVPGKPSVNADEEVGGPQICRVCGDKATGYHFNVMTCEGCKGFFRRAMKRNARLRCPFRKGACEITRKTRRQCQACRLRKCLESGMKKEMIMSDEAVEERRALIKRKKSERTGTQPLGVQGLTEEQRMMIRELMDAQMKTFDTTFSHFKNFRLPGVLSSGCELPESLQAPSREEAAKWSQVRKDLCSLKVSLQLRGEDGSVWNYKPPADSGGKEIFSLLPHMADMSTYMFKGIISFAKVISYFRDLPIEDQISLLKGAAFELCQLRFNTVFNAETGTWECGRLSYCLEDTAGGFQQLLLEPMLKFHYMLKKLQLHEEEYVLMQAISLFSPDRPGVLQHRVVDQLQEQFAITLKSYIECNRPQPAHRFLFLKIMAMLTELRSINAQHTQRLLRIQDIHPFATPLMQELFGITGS
Sequence of Cytochrome P450 2C9 (Homo sapiens) (P11712 whole entry, looked up): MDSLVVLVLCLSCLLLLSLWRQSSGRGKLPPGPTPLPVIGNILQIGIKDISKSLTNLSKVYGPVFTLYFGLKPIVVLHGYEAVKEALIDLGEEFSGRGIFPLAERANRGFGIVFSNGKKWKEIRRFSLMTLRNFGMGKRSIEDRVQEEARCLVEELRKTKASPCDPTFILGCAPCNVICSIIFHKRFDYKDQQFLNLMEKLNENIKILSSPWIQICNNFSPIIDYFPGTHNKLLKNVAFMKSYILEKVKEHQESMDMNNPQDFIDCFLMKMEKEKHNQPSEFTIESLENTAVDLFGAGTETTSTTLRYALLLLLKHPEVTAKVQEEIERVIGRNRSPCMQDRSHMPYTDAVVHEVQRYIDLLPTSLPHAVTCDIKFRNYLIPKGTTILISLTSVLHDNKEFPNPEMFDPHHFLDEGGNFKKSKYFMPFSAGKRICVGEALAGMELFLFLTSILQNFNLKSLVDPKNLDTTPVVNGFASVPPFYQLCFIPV
Sequence of Cytochrome P450 2C19 (Homo sapiens) (P33261 whole entry, looked up): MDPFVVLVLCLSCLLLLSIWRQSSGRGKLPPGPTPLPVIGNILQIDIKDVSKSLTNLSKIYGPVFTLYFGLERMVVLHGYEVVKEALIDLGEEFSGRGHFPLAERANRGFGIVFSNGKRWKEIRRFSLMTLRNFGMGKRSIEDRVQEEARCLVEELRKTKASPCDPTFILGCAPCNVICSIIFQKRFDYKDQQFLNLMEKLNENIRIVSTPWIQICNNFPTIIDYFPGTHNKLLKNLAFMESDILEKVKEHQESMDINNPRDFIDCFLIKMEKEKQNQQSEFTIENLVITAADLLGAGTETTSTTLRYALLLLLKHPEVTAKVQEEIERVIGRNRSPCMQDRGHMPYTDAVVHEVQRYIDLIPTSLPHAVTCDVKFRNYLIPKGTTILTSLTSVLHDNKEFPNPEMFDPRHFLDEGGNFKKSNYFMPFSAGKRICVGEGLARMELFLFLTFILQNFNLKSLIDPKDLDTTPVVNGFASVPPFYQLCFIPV
Sequence of Cytochrome P450 3A4 (Homo sapiens) (P08684 whole entry, looked up): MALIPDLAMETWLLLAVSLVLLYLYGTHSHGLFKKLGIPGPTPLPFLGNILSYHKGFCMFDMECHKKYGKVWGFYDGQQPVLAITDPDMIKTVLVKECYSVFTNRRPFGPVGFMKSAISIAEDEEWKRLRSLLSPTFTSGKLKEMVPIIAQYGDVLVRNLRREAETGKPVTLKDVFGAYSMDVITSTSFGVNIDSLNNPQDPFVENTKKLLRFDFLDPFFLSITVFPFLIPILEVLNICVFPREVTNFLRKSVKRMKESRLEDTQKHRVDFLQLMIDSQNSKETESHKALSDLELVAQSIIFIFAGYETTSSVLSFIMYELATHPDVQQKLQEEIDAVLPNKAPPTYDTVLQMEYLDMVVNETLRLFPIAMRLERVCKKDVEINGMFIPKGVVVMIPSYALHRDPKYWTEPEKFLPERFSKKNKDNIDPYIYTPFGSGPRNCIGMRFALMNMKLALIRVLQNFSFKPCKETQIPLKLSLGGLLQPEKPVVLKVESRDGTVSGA
Sequence of Cytochrome P450 1A2 (Homo sapiens) (P05177 whole entry, looked up): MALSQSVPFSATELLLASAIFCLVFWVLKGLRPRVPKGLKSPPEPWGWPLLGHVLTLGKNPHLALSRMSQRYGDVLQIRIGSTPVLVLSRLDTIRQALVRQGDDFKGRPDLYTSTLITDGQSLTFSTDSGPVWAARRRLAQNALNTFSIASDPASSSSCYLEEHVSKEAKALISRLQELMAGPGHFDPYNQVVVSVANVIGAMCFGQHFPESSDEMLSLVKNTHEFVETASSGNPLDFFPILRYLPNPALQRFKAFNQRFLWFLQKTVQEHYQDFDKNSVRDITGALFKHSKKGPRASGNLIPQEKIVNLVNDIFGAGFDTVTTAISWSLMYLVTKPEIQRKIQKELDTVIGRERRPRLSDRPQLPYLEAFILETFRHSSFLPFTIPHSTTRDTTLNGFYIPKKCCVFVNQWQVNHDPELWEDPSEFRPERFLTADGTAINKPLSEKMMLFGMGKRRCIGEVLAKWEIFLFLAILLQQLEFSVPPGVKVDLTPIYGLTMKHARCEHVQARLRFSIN
Sequence of Voltage-gated inwardly rectifying potassium channel KCNH2 (Homo sapiens) (Q12809 whole entry, looked up): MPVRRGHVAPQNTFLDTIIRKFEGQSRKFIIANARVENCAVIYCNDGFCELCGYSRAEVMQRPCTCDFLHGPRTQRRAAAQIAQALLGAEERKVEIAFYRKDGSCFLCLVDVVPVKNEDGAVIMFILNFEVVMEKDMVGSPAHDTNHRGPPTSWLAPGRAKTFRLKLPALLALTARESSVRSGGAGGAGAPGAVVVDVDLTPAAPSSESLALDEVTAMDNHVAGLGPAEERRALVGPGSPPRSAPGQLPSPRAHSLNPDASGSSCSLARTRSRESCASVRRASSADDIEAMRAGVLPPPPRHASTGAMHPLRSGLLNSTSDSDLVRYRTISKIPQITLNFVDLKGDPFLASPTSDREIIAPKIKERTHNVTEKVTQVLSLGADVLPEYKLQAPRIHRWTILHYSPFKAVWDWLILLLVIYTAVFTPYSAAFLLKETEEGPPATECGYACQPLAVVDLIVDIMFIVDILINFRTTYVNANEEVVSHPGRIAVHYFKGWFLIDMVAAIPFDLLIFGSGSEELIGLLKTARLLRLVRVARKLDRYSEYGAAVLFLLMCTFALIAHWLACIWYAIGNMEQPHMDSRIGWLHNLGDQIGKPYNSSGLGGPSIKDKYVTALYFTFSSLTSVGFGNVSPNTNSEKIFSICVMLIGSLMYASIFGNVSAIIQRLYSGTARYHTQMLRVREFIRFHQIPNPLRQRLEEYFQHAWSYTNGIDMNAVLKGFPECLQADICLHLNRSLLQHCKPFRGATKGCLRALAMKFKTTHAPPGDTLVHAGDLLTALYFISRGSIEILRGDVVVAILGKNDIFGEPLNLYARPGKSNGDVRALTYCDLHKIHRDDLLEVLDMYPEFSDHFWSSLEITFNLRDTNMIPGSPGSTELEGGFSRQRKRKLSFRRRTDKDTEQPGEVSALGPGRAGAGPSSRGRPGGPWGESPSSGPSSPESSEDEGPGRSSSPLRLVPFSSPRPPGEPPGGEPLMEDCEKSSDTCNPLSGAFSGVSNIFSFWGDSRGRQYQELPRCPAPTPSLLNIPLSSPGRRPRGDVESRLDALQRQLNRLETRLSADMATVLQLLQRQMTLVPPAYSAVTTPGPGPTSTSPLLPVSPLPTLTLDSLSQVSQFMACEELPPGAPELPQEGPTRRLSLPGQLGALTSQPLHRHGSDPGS
Sequence of Cytochrome P450 2D6 (Homo sapiens) (P10635 whole entry, looked up): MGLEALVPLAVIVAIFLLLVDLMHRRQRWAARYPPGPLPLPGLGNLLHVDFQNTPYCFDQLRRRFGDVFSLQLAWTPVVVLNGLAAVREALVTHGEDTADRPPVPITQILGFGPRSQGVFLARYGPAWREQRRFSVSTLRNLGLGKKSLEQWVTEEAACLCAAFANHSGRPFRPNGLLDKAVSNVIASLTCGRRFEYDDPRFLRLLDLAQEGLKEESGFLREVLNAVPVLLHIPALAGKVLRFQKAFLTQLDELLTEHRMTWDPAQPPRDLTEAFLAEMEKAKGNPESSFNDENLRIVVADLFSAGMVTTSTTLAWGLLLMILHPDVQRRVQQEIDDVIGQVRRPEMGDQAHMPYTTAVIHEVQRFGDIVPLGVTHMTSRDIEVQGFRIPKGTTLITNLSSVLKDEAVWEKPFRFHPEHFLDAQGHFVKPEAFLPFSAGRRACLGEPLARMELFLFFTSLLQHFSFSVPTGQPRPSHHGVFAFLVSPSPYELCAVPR
Sequence of Nuclear receptor subfamily 1 group I member 2 (Rattus norvegicus) (Q9R1A7 whole entry, looked up): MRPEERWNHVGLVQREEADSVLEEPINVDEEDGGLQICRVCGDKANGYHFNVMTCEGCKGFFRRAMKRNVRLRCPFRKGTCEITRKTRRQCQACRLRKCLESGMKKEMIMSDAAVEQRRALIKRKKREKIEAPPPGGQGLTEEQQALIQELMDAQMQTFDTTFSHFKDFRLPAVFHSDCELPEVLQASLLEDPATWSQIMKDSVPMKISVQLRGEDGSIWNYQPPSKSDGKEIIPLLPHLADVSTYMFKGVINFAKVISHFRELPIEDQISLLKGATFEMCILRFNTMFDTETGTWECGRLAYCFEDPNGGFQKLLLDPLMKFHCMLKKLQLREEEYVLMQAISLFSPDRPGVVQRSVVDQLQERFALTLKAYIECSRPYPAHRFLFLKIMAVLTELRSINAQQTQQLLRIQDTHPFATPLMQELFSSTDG

C[C@H](CCC(=O)O)[C@H]1CC[C@H]2[C@@H]3CC[C@@H]4C[C@H](O)CC[C@]4(C)[C@H]3C[C@H](O)[C@]12C
inactive: Potency [1] | Potency [2] | Potency [3] | Potency [5]
active: Potency [4] 54.6 µM

CC(C)=CCC/C(C)=C/CC/C(C)=C/CO
inactive: Potency [1] | Potency [2] | Potency [4]
active: Potency [6] 43.3 µM | Potency [7] 39.9 µM | Potency [8] 4.48 µM | Potency [9] 17.8 µM | Potency [10] 28.3 µM | Potency [11] 25.2 µM

COc1ccc(C)cc1[N+](=O)[O-]
inactive: Potency [1] | Potency [2] | Potency [3] | Potency [4] | Potency [6] | Potency [5]
active: Potency [10] 10.2 µM | Potency [11] 36.1 µM

Cn1c(=O)cc(Oc2ccc(F)cc2F)c2cnc(NCC(C)(C)O)nc21
active: Potency [6] 43.3 µM | Potency [8] 71 µM | Potency [9] 56.4 µM
inactive: Potency [1] | Potency [2] | Potency [3] | Potency [4] | Potency [5] | Potency [11]

Cc1cc(N)c2cc(NC(=O)Nc3ccc4nc(C)cc(N)c4c3)ccc2n1
inactive: Potency [1] | Potency [2] | Potency [3] | Potency [4] | Potency [5]

NS(=O)(=O)c1ccc(N2CCCCS2(=O)=O)cc1
inactive: Potency [1] | Potency [12] | Potency [3] | Potency [4] | Potency [6] | Potency [7] | Potency [8] | Potency [9] | Potency [10] | Potency [5] | Potency [11]

CCCC(=O)Nc1ccc(O)c(C(C)=O)c1
inactive: Potency [1] | Potency [2] | Potency [4] | Potency [6] | Potency [7] | Potency [8] | Potency [5] | Potency [11]

O=C1CCCCCCCCCCCC(=O)OCCO1
inactive: Potency [1] | Potency [2] | Potency [3] | Potency [4] | Potency [6]
active: Potency [8] 71 µM | Potency [9] 63.3 µM | Potency [11] 35.6 µM

NCC(=O)O
inactive: activity change, negative = cytotoxicity [1] 14.5% [at 19 µM] | caspase activation [2] -0.745% [at 19 µM] | caspase-3/7 activation [3] -1.83% [at 19 µM] | activity change, negative = cytotoxicity [4] 4.32% [at 19 µM] | activity change, negative = inhibition [5] 0.344% [at 15.8 µM]

Cc1c(N)cccc1[N+](=O)[O-]
active: Potency [10] 32.2 µM
inactive: Potency [2] | Potency [12] | Potency [3] | Potency [4] | Potency [6] | Potency [7] | Potency [8] | Potency [9] | Potency [5]

CN(C)CCN(Cc1ccccc1)c1ccccn1
inactive: Potency [2] | Potency [12] | Potency [3] | Potency [4] | max activation [13] 2.98% | Potency [14] | Potency [15] | Potency [9] | Potency [11]
active: Potency [6] 6.68 µM | Potency [7] 0.219 µM | Potency [5] 9.52 µM
